Hits are enriched below; roughly 4.7% of the tested compounds scored in any of these assays.
TRHR ag: qHTS for Small Molecule Agonists and Allosteric Enhancers of Human TRH Receptor: Primary Screen for Agonists. Thyrotropin-releasing hormone receptor (Homo sapiens), P34981. TRHR cells, calcium flux fluo-8, FDSS agonist mode. activation, % at 2 µM. hit rate 0.18% among 360,000. AID 493084, 2011; also: 0% is about no effect
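In this calcium-flux screen, cells bearing human TRHR are dye-loaded with fluo-8, baselined for 10 cycles, then exposed to library compounds; positive kinetic calcium responses during the agonist phase mark hits, with TRH as control.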
D1 antagonist: Antagonist of Human D 1 Dopamine Receptor: qHTS; D(1A) dopamine receptor (Homo sapiens), P21728; HEK293 TREx D1 cells, calcium flux, dopamine EC80; stronger effect = lower value; activity change, negative = inhibition, % at 10 µM; hit rate 3.2% among 360,000; AID 504652, 2011; in the data active = activity change below about -30%; also: % is scaled to controls: 0 for no effect and ±100 for the full control effect
Target sequence (P21728 whole entry, looked up): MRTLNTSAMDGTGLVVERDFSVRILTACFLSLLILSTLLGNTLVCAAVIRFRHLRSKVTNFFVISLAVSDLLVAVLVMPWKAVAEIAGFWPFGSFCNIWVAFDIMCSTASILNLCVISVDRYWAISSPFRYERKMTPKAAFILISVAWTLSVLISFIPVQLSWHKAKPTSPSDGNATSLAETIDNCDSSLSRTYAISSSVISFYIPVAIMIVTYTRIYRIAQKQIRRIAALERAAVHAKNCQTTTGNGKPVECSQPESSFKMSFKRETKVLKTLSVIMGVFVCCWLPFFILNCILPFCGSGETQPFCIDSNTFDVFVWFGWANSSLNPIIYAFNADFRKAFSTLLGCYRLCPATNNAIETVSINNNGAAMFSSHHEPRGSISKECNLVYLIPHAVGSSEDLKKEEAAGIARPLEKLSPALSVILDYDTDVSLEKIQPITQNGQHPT
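Allosteric or orthosteric antagonism assessed as attenuation of the calcium response to EC80 dopamine, added 180 s after compound, in induced HEK293 Trex D1 cells loaded with no-wash calcium dye.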
TRHR enhancer: qHTS for Small Molecule Agonists and Allosteric Enhancers of Human TRH Receptor: Primary Screen for Enhancers | Thyrotropin-releasing hormone receptor (Homo sapiens), P34981 | TRHR cells, fluo-8 calcium fluorescence, EC20 TRH enhancement | enhancement, % at 2 µM | hit rate 0.66% among 360,000 | AID 493056, 2011; in the data active = enhancement above about 30%; also: 0% is about no effect
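Enhancer read-out: after compound pinning and an initial kinetic agonist-mode read, an EC20 of TRH (10 nM final) was injected and fluo-8 calcium signal (Ex 480/Em 530) followed at 1 s/cycle for 100 cycles in TRHR-expressing cells.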
D1 agonist: Allosteric Agonists of the Human D1 Dopamine Receptor: qHTS. HEK293 T-REx D1 cells, calcium flux, agonist mode. activation, % at 2 µM. hit rate 1% among 360,000; also: 0% is about no effect
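Inducible HEK293 T-REx D1 cells, force-coupled to calcium signalling, were plated at 4000 cells/well with tetracycline and held overnight at 30 C. After no-wash calcium dye loading, compound-evoked calcium rise over 180 s flagged agonists.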
D1 potentiator: Potentiators of Human D1 Dopamine Receptor: qHTS. potentiation, % at 10 µM. D(1A) dopamine receptor (Homo sapiens), P21728. AID 504651, 2011. HEK293 TREx D1 cells, calcium flux, dopamine EC20 potentiation. hit rate 0.036% among 360,000; in the data active = potentiation above about 30%; also: 0% is about no effect
An asterisk follows results filed as active; / = no result given. Rule as the data show it, unless noted: active = activation above about 30%; inactive = the rest.

SMILES | TRHR ag | D1 antagonist | TRHR enhancer | D1 agonist | D1 potentiator
CCc1nc(SCC#N)c(C#N)cc1C | 0.0 | -34.4* | -0.8 | -0.4 | -5.1
CS(=O)(=O)c1ncc(Cl)c(C(=O)Nc2ccc(N3CCOCC3)cc2)n1 | -0.5 | -35.4* | 1.4 | -2.9 | -6.5
Cn1c(=O)c2c(nc(SCc3cccnc3)n2Cc2ccccc2)n(C)c1=O | -0.8 | -40.7* | 9.6 | -0.4 | -6.8
CCN(CCCNC(=O)c1cc(Nc2ccccc2OC)nc2ccccc12)c1cccc(C)c1 | 1.6 | -35.2* | -2.8 | 0.8 | -2.6
O=C1C(Cl)=C(Nc2ccc(O)cc2)C(=O)c2ccccc21 | 0.5 | -68.5* | -13.4 | 10.6 | -3.9
Cc1nn2c(-c3ccco3)ccnc2c1-c1ccc(Cl)cc1 | 0.9 | 19.8 | 3.0 | 0.1 | -3.1
CCCNS(=O)(=O)c1ccc(Oc2ncc(C(F)(F)F)cc2Cl)cc1 | 5.2 | -5.7 | -0.5 | 46.5* | -9.1
CC(C)c1ccc(NC(=O)CCS(=O)(=O)c2ccc(Br)s2)cc1 | -1.8 | -8.7 | -10.1 | 16.1 | -0.9
CCOc1ccc(NC(=O)c2ccc3c(c2)CCN3S(=O)(=O)c2ccc(Cl)cc2)cc1 | 1.1 | -0.2 | -2.5 | -1.1 | 6.8
Cc1ccccc1CNC(=O)CCC(=O)N1CCSc2ccccc21 | 0.1 | 2.8 | -5.0 | 3.3 | -1.5
Cc1cccc(CNC(=O)c2ccc3nc(Cc4ccccc4)oc3c2)c1 | 1.3 | -31.4* | -0.9 | 31.0* | -3.7
COc1ccc(Cl)cc1C(=O)NCC(c1ccc(N(C)C)cc1)N1CCOCC1 (stereo not given) | -0.3 | -9.6 | -0.6 | 0.2 | 1.3
COC(=O)c1ccccc1NC1CC(=O)N(c2c(C)cccc2C)C1=O (stereo not given) | 1.1 | 3.3 | 32.9* | 2.4 | -3.0
COc1ccccc1CNC(=O)c1ccc(C)c(-n2cnc3cccnc32)c1 | -0.6 | -15.7 | 6.4 | -1.1 | -1.4
COc1ccc2ccccc2c1/C=N/NC(=O)c1ccc(C)nc1 | -0.8 | -0.7 | 4.5 | -0.3 | 2.6
COCCNC(=O)CSc1nc2ccccc2c(=O)n1CC1CCCO1 (stereo not given) | -0.2 | -75.8* | 6.4 | 2.7 | -3.2
COc1ccccc1Oc1ccc(S(=O)(=O)NCc2ccccn2)cc1 | -0.4 | -54.3* | 6.0 | 13.9 | -8.2
CC(C)Oc1cccc(C(=O)Nc2ccc(N3CCN(C)CC3)cc2)c1 | 0.2 | -56.9* | 7.4 | -0.6 | -11.4
COc1ccc(C(=O)n2nc(-c3ccco3)nc2NCc2cccs2)cc1OC | 1.4 | 2.1 | -5.1 | 7.6 | 2.7
CCC(=O)NC(c1cccc(C)c1)c1cc(Cl)c2cccnc2c1O (stereo not given) | 5.0 | 9.6 | 6.2 | 23.1 | -2.6
O=C(O)CN1C(=O)/C(=C/c2ccc(N3CCCCC3)o2)SC1=S | 0.3 | -14.2 | -2.4 | 6.8 | 8.0
COc1ccc(N2CCCC2)c(NC(=O)c2ccc([N+](=O)[O-])o2)c1 | 0.5 | -35.7* | 2.0 | 4.3 | -11.2
CCOc1ccccc1CNC(=O)Cn1nc(C)c2nn(-c3ccc(Cl)cc3)c(C)c2c1=O | -1.0 | 4.4 | 19.9 | 0.6 | -1.4
CCc1ccc(CNC(=O)CN2C(=O)CCn3nc(-c4cn(C)c5ccccc45)cc32)cc1 | -0.4 | -4.1 | 0.0 | 0.8 | -1.6
CCOc1ccc(CNC(=O)C2CCN(S(=O)(=O)c3cn(C)cn3)CC2)cc1 | -1.6 | -0.5 | 2.8 | -1.0 | 1.1
CCCCNc1nc2c(S(=O)(=O)c3ccc(C)c(C)c3)nnn2c2ccsc12 | 0.7 | -77.3* | -21.1 | 1.0 | -8.4

Assay outcomes (PubChem)
